Values joined by “and” are separate entries in the source; they are usually repeats but may differ in a detail not shown here. Equal values may be shown once. Inconclusive results are not listed. More than one record can exist for a structure, and the calls need not agree. Active and inactive are the calls of the source. Unless noted, the call rests on the fitted dose curve; in most records, active means well fitted curve in the direction sought with a large enough effect in the repeat runs; inconclusive means weak or mixed curves; inactive means no such curve, though single readings can be large; an effect the other way counts as inactive or inconclusive.

Assay [1] is described as follows: qHTS assay to identify small molecule antagonists of the estrogen related receptor (ERR) signaling pathway from Tox21 library - cell viability counter screen (AID 1224834). Further: nearly all actives have a fitted effect of over 30% in size. Further: potency means the concentration at half of the fitted maximal effect. The gist of the method:
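Seeded ERR cells were rested 6 h at 37 C/5% CO2 before compounds, positive and negative controls or DMSO were added. Incubation continued for 17.5 h, and viability was then quantified by CellTiter-Fluor fluorescence.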
Background: qHTS replaces the single test concentration by a dilution series.

Assay [2] deals with Luciferin 4-monooxygenase (Photinus pyralis) (UniProt P08659). Nature of the assay: qHTS assay to identify small molecule inhibitors of firefly luciferase (AID 1224835). Further: nearly all actives have a fitted effect of over 25% in size. The gist of the method:
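Quantitative HTS format; KM concentrations of both substrates. Purified P. pyralis FLuc activity quantified from luminescence images.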

Assay [3] can be described thus: qHTS assay to identify small molecule agonists of the constitutive androstane receptor (CAR) signaling pathway - cell viability counter screen (AID 1224836). Further: nearly all actives have a fitted effect of over 45% in size. The gist of the method:
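Multiplexed viability check: HepG2-CYP2B6-hCAR cells, 15-point compound dosing, 0.75 uM PK11195 final, 23 h at 37 C, CellTiter-Fluor fluorescence.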

Assay [4] is described as follows: qHTS assay to identify small molecule antagonists of the constitutive androstane receptor (CAR) signaling pathway - cell viability counter screen (AID 1224837). Further: nearly all actives have a fitted effect of over 45% in size. An outline of the steps: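 To flag cytotoxic false antagonists, HepG2 hCAR/CYP2B6-2.2kb cells were treated 23 hr with 15-concentration compound series and 50 nM CITCO at 37 C/5% CO2; CellTiter-Fluor fluorescence was the measured end point.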

Assay [5] is described as follows: qHTS assay to identify small molecule antagonists of the estrogen related receptor signaling pathway with the pleiotropic PPARgamma coactivator (PGC) from Tox21 10K library - cell viability counter screen (AID 1224840; active means well fitted cell-killing curve with a large enough effect in the repeat runs, not every such curve was filed as active; further: nearly all actives have a fitted effect of over 40% in size; further: potency means the concentration at half of the fitted maximal effect). An outline of the steps: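 Seeded PGC/ERR cells (2,000/well, 6 h, 37 C/5% CO2) get compound by pin tool; 17.5 h incubation at 37 C; CellTiter-Fluor added, 30 min, fluorescence measured.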

Assay [6] can be described thus: qHTS assay to identify small molecule antagonists of the estrogen related receptor signaling pathway with the pleiotropic PPARgamma coactivator (PGC) from Tox21 10K library (AID 1224841; call rule not given here; further: actives are mostly falling curves and most rising ones were filed inactive; nearly all actives have a fitted effect of over 50% in size). The gist of the method: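 Test chemicals dissolved in DMSO were applied to pre-incubated (6 h) PGC/ERR cells at 2,000 cells/well for an 18 h, 37 C treatment; reporter luminescence was then read using One-Glo.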

The nature of assay [7]: qHTS assay to identify small molecule agonists of the estrogen related receptor signaling pathway with the pleiotropic PPARgamma coactivator (PGC) from Tox21 10K library (AID 1224842). Further: nearly all actives have a fitted effect of over 15% in size. An outline of the steps: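 PGC/ERR reporter cells (NTP line) were seeded 2,000 per well, rested 6 h at 37 C/5% CO2, then pin-dosed with compounds in DMSO for 18 h at 37 C; luciferase read by One-Glo luminescence after 30 min at room temperature.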

Assay [8] can be described thus: qHTS assay to identify small molecule agonists of the hypoxia (HIF-1) signaling pathway - cell viability counter screen (AID 1224844; calls by dose curve; further: nearly all actives have a fitted effect of over 50% in size). The gist of the method:
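HRE-bla ME-180; 0.5% dFBS; cpd 17 h, 37C, 5% CO2; CellTiter-Glo lum., 30 min RT, post-FRET read, same wells.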

The nature of assay [9]: qHTS assay to identify small molecule agonists of H2AX (AID 1224845; active means well fitted activation curve with a large enough effect in the signal ratio in the repeat runs, not every such curve was filed as active; the % refers to the signal ratio). The gist of the method:
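Wild-type CHO-K1 cells plated overnight, then exposed 3 hr at 37C to compounds at 15 concentrations (0.76% DMSO). Lysed, then HTRF anti-pH2AX(S139)-cryptate/anti-H2AX-d2 detection after 24 hr at room temperature; emissions 665 and 620 nm.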

A short description of assay [10]: qHTS assay to identify small molecule agonists of the hypoxia (HIF-1) signaling pathway (AID 1224846; active means well fitted activation curve with a large enough effect in the signal ratio in the repeat runs, not every such curve was filed as active; the % refers to the signal ratio). An outline of the steps:
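Reporter induction in HRE-bla ME-180 cells is taken as agonism: cells sit 5 hrs after plating, receive compounds or DMSO only, incubate 17 hrs at 37C under 5% CO2, and are loaded with CCF4-AM for beta-lactamase FRET measurement.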

The nature of assay [11]: qHTS assay to identify small molecule agonists of H2AX - cell viability counter screen (AID 1224847; calls by dose curve; further: nearly all actives have a fitted effect of over 30% in size; further: potency means the concentration at half of the fitted maximal effect). An outline of the steps: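 After overnight plating of 1000 CHO-K1 cells per well, a 15-concentration compound series was applied for 3 hr at 37C. Luminescence from CellTiter-Glo, read following 30 min at room temperature, reflected cell viability.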
Assay [12] can be described thus: qHTS assay to identify small molecule antagonists of the estrogen related receptor (ERR) signaling pathway from Tox21 library (AID 1224848). Further: nearly all actives have a fitted effect of over 50% in size. An outline of the steps:
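First, 2,000 ERR cells per well were plated and held 6 h at 37 C/5% CO2. Next, compounds in DMSO were pinned in and left 18 h at 37 C. Finally, ONE-Glo was added and luminescence read after 30 min at room temperature.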

Assay [13] can be described thus: qHTS assay to identify small molecule agonists of the estrogen related receptor (ERR) signaling pathway from Tox21 library (AID 1224849; calls by dose curve; further: nearly all actives have a fitted effect of over 15% in size). Conditions: ERR reporter cell line, ONE-Glo luciferase, 18 h. An outline of the steps: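 Tox21 compounds tested for ERR agonism in an NTP reporter cell line: 18 h treatment at 37 C, then ONE-Glo luminescence.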
A short description of assay [14]: qHTS RealTime-Glo MT Cell Viability Assay in HepG2 cells - 24 hour (AID 1224867). Further: nearly all actives have a fitted effect of over 50% in size. The gist of the method:
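Real-time, nonlytic viability: 600 HepG2 cells/well mixed with NanoLuc enzyme plus prosubstrate; 5 h settle, compound (DMSO) added by pintool; luminescence monitored over 40 h at 37 C.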

The nature of assay [15]: qHTS RealTime-Glo MT Cell Viability Assay in HEK293 cells - 32 hour (AID 1224868). Further: nearly all actives have a fitted effect of over 50% in size. Further: potency means the concentration at half of the fitted maximal effect. The gist of the method: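 Cells + reagent dispensed (600 cells/well, HEK293) → 5 h at 37 C/5% CO2 → 23 nL compound in DMSO pinned → 40 h at 37 C → luminescence read at 0, 8, 16, 24, 32, 40 h.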
Assay [16] in a line: A CellTox Green Cytotoxicity Assay to monitor cytotoxicity in HEK293 cells - 0 hour (AID 1224869). Further: nearly all actives have a fitted effect of over 50% in size. Further: potency means the concentration at half of the fitted maximal effect. An outline of the steps:
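Tox21 screen in HEK293: membrane-impermeant cyanine dye fluoresces on binding dead-cell DNA; compound pinned 5 h post-seeding, plates held at 37 C, signal read repeatedly through 40 h.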

Assay [17] in a line: qHTS RealTime-Glo MT Cell Viability Assay in HepG2 cells - 40 hour (AID 1224870). Further: nearly all actives have a fitted effect of over 50% in size. An outline of the steps:
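HepG2 cells mixed with RealTime-Glo MT reagents (NanoLuc plus cell-permeant prosubstrate) were seeded at 600 cells/well, incubated 5 h at 37 C/5% CO2, then pinned with compounds in DMSO; nonlytic luminescence tracked viability during 40 h treatment.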

In assay [18] the target is Nuclear receptor subfamily 1 group I member 3 (Homo sapiens) (UniProt Q14994). Nature of the assay: qHTS assay to identify small molecule antagonists of the constitutive androstane receptor (CAR) signaling pathway (AID 1224838).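 Further: HepG2 cells stably expressing hCAR with CYP2B6 luciferase reporter stimulated by CITCO; nearly all actives have a fitted effect of over 40% in size.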 An outline of the steps: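 Human hepatoma HepG2 cells expressing hCAR and a CYP2B6 promoter (2.2 kb) luciferase construct; compound titration (15 points) with 50 nM CITCO final, 24 h at 37 C/5% CO2; luminescence via ONE-Glo after 30 min at room temperature.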

The target of assay [19] is Thyrotropin receptor (Homo sapiens) (UniProt P16473). Kind of assay: qHTS assay to identify small molecule agonists of the thyroid stimulating hormone receptor (TSHR) signaling pathway (AID 1224843; calls by dose curve; further: nearly all actives have a fitted effect of over 45% in size). An outline of the steps: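 Compounds are titrated over 15 concentrations, in triplicate, onto TSHR-HEK293 cells seeded at 800/well. Plates sit 30 min at room temperature before cAMP-d2 and anti-cAMP cryptate are added; signal is read after a further hour.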

Assay [20] addresses Nuclear receptor subfamily 1 group I member 3 (Homo sapiens) (UniProt Q14994). Nature of the assay: qHTS assay to identify small molecule agonists of the constitutive androstane receptor (CAR) signaling pathway (AID 1224839). Further: nearly all actives have a fitted effect of over 15% in size. Further: potency means the concentration at half of the fitted maximal effect.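 On activation: HepG2 cells stably carrying human CAR and a CYP2B6 luciferase reporter.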 The gist of the method: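 Using human hepatoma HepG2 cells engineered with hCAR and a CYP2B6-2.2kb reporter, 15-concentration compound series were incubated 24 h alongside PK11195 at 0.75 uM final, with luminescence quantified afterwards.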
On the % scale 0 is the no-effect control and ±100 the full control effect.

Luciferin 4-monooxygenase (Photinus pyralis), sequence (P08659 whole entry, looked up): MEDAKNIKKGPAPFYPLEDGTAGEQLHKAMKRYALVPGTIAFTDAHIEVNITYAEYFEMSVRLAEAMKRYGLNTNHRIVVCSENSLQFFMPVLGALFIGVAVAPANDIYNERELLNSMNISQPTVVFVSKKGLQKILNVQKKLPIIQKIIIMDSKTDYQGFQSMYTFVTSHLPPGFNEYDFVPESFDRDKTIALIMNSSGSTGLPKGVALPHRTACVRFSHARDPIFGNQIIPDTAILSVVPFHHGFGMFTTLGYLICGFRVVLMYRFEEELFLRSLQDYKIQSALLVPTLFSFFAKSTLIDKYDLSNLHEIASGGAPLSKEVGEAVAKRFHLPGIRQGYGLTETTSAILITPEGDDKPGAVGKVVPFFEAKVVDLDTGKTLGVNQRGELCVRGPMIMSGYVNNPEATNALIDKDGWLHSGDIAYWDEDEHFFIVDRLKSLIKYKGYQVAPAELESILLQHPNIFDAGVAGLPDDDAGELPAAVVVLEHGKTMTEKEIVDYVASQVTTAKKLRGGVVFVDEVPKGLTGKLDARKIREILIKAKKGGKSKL
Nuclear receptor subfamily 1 group I member 3 (Homo sapiens), sequence (Q14994 whole entry, looked up): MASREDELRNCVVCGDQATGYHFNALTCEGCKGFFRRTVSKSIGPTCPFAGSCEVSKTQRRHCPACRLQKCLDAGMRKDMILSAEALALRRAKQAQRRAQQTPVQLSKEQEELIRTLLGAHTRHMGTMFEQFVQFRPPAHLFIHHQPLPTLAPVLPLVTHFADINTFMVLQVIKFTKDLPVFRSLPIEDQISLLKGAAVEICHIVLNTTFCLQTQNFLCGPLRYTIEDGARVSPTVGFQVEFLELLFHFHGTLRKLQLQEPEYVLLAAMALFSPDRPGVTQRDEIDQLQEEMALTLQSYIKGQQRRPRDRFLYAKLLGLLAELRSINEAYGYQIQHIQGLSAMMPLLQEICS
Thyrotropin receptor (Homo sapiens), sequence (P16473 whole entry, looked up): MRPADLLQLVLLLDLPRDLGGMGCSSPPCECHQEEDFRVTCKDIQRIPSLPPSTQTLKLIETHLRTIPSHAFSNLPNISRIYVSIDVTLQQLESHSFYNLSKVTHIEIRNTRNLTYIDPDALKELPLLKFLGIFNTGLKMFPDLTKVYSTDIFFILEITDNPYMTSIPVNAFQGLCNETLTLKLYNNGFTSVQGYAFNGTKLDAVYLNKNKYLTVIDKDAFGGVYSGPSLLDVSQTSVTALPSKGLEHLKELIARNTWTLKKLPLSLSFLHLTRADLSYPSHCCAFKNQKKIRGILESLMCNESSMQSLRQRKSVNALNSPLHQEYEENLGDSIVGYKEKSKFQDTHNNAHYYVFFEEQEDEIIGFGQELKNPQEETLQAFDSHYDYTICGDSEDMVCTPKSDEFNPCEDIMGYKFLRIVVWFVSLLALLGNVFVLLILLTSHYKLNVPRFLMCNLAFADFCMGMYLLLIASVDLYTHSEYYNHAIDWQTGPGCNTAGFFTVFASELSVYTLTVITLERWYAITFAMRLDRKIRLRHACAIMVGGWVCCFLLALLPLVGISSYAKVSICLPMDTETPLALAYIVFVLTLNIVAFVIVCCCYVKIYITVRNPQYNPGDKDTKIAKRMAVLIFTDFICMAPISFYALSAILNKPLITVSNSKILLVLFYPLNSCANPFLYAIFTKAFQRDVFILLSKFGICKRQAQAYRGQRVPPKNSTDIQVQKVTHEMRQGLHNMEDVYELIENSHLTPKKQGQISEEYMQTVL

For `COc1cc([C@H]2Oc3cc([C@H]4Oc5cc(O)cc(O)c5C(=O)[C@@H]4O)ccc3O[C@@H]2CO)ccc1O`, the Potency in assay [1] was 48.4 µM (active) and inactive; in [5] it was 54.3 µM (active) and inactive; in assay [16], “inactive and 15.1 µM (active)”. The Potency entry in assay [2], in assay [3], in assay [4], in assay [6], in assay [7] and in assay [8] was “inactive” throughout. Moreover, the Potency entry in [9], in assay [11], in [12], in assay [14], in assay [15] and in assay [17] was “inactive” in each case. The call in assay [10] was inactive. Also, the activity change, positive = activation is 4.78% (inactive) in [13] (at 42.5 µM (top of the series)) and -26.2% (inactive) in assay [13] (at 92.4 µM (top of the series)).
Take `CC(=O)O[C@]1(C(C)=O)CC[C@H]2[C@@H]3C=C(Cl)C4=CC(=O)CC[C@]4(C)[C@H]3CC[C@@]21C`: the Potency in assay [1] is 61 µM (active); in assay [11], 101 µM (active) and inactive; in [15], 19.5 µM (active). Also, the Potency result in assay [2], in assay [3], in assay [4], in assay [18], in [5] and in assay [19] was “inactive” each time. Besides, the Potency result in assay [8], in assay [9], in assay [14], in [16] and in assay [17] was “inactive” throughout. For the same compound, the outcome in assay [10] was inactive.
As to `COCCOCCOCCO`, the Potency result in [1], in assay [2], in assay [3], in assay [4], in assay [18] and in [20] was “inactive” each time. For the same compound, the Potency result in assay [5], in assay [6], in [7], in [19], in [8] and in assay [9] was “inactive” throughout. Moreover, the Potency result in [11], in assay [12], in [14], in assay [15], in assay [16] and in assay [17] was “inactive” throughout. For the same compound, the compound was called inactive in assay [10]. In addition, in assay [13] (at 92.4 µM (top of the series)), the activity change, positive = activation was 3.34% (inactive) and 5.65% (inactive).
As to `CCCCCC=O`, the Potency entry in assay [1], in assay [2], in assay [3], in assay [4], in assay [18] and in assay [20] was “inactive” in each case. The Potency result in [5], in assay [6], in assay [7], in [19], in assay [8] and in assay [9] was “inactive” throughout. In addition, the Potency result in [11], in assay [12], in assay [14], in assay [15], in assay [16] and in [17] was “inactive” each time. Further, the compound was classed as inactive in assay [10]. Moreover, the activity change, positive = activation in assay [13] (at 92.4 µM (top of the series)) is 8.48% (inactive) and 5.45% (inactive).
As for `CCCN1C=CN(C)C1`, the Potency result in assay [1], in assay [2], in assay [3], in assay [4], in assay [18] and in assay [5] was “inactive” each time. Also, the Potency entry in [19], in [8], in assay [9], in [11], in [14] and in [15] was “inactive” throughout. The Potency entry in [16] and in [17] was “inactive” each time. Also, the call in assay [10] was inactive.
Regarding `O=C(O)c1ccc(O)cc1`, the Potency entry in [1], in assay [2], in assay [3], in [4], in assay [18] and in assay [5] was “inactive” in each case. Moreover, the Potency result in assay [6], in [7], in assay [19], in [8], in [9] and in assay [11] was “inactive” throughout. The Potency result in assay [12], in assay [14], in assay [15], in assay [16] and in [17] was “inactive” throughout. Moreover, the call in assay [10] was inactive. In assay [13] (at 92.4 µM (top of the series)), the activity change, positive = activation is 9.49% (inactive).
On to `C/C=C/C(=O)N(CC)c1ccccc1C`, for which the Potency result in assay [1], in [2], in [3], in assay [4], in assay [18] and in assay [5] was “inactive” in each case. The Potency entry in assay [6], in assay [7], in assay [19], in [8], in [9] and in assay [11] was “inactive” throughout. Moreover, the Potency entry in assay [12], in assay [14], in [15], in [16] and in assay [17] was “inactive” in each case. Besides, the Potency in assay [20] was 27.3 µM (active). In addition, the activity change, positive = activation in assay [13] (at 42.5 µM (top of the series)) was 9.15% (inactive); in [13] (at 92.4 µM (top of the series)) it was -2.58% (inactive).

Values taken from PubChem BioAssay (Tox21).
